The sample as a whole holds a higher share of hits than the screen did.
Dicer processing = human Dicer pre-microRNA cleavage inhibition; cat-ELCCA pre-miR-21 Dicer processing, chemiluminescence; hits give high values; z-score at 25 µM; 47,000 tested, 6% active; AID 1347074; in the data active means z-score above about 3, passing the limit was not always enough;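 further: higher signal means more uncleaved substrate so more Dicer inhibition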
Target sequence (Q9UPY3 whole entry, looked up): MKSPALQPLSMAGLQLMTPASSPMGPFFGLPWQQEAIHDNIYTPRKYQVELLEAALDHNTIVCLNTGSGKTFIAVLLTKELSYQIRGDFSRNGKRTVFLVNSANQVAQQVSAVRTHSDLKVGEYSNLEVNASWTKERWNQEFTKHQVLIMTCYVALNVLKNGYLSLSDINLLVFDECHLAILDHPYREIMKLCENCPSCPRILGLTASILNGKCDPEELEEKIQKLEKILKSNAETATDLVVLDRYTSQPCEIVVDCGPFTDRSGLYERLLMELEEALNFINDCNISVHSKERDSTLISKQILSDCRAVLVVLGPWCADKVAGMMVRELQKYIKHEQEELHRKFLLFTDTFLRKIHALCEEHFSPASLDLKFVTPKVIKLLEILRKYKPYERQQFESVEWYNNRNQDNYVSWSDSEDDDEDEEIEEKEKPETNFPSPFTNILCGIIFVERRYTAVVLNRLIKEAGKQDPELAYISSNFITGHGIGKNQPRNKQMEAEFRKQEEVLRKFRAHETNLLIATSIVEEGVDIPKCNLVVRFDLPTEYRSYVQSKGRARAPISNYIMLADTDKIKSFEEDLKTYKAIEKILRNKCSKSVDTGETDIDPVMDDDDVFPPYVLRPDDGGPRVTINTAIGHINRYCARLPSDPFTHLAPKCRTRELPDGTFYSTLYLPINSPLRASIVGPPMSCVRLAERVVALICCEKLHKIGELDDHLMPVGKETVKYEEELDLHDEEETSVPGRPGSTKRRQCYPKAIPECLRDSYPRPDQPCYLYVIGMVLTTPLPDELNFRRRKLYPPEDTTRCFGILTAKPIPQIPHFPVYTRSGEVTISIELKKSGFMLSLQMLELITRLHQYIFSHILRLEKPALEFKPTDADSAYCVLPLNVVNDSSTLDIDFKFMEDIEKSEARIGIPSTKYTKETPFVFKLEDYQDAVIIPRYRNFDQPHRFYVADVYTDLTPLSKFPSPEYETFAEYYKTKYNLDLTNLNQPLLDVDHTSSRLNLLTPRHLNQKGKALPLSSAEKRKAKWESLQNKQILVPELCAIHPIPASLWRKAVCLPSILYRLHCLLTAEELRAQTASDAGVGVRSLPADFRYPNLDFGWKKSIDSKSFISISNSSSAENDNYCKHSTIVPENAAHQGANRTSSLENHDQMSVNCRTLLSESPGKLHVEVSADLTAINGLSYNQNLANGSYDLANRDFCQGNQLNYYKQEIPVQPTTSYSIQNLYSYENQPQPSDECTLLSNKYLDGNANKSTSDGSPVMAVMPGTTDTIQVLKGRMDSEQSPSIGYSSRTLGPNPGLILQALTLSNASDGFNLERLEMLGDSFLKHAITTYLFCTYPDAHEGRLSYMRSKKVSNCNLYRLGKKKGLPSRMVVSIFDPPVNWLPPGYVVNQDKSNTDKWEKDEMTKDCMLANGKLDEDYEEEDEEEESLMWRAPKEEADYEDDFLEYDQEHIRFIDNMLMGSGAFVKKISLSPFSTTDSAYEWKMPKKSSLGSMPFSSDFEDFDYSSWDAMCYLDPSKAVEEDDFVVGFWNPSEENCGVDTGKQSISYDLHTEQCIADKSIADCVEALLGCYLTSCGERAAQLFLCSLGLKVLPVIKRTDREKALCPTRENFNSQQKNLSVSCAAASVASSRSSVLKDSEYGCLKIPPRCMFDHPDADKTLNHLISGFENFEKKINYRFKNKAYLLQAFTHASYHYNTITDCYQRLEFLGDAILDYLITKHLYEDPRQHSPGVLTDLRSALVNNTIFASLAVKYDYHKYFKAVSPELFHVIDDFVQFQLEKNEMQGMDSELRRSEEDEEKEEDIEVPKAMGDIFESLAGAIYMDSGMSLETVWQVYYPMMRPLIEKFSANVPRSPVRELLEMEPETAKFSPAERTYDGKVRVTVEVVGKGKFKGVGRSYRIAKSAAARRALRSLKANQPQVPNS
Each line names hits and unclear results; the compound was inactive in the other large screens.

O=C(Nc1ccc(Cl)cc1)OC1CCSC1 (stereo not drawn)	none
O=c1cc(O)c2cccc3c4ccccc4n1c23	none
COc1ccc(C2c3c(oc4ccccc4c3=O)C(=O)N2c2ccccn2)cc1 (stereo not drawn)	Dicer processing 4.1
COc1ccc(OCc2nnc3n2N=C(c2ccc(OC)cc2)CS3)cc1	Dicer processing 5.2
COc1cc(/C=N/n2cnc3c(sc(=S)n3C)c2=O)ccc1O	none
O=C(c1nn2c(C(F)(F)F)cc(-c3ccccc3)nc2c1Br)N1CCOCC1	none
O=C1C(Oc2ccc(Cl)cc2)C(c2ccc3c(c2)OCO3)N1CC1CCCO1 (stereo not drawn)	none
COCCCNC(=S)Nc1ccc(F)cc1	none
O=C1C(Oc2ccccc2)C(c2ccc(F)cc2)N1Cc1ccc2c(c1)OCO2 (stereo not drawn)	none
CCOC(=O)CSc1sc(C(=O)OCC)c(-c2ccc(Cl)cc2)c1C#N	none
CSc1ncc(S(=O)(=O)Cc2cccs2)c(N)n1	none
O=C(O)CCC(=O)N1c2ccccc2NC2=C(C(=O)CC(c3ccccc3)C2)C1c1cccc(F)c1 (stereo not drawn)	none
Cc1cc(C)nc(SCc2ccccc2)n1	none
CCc1ccccc1NCN1C(=O)c2ccccc2C1=O	Dicer processing 3.4
C=CCOc1ccc(C2/C(=C(\O)c3ccc(OC)cc3)C(=O)C(=O)N2Cc2cccnc2)cc1 (stereo not drawn)	none
Nc1nc2c(c(=O)[nH]1)C(c1ccccc1)CC(=O)N2 (stereo not drawn)	none
CCSc1nnc(NC(=O)c2cccc(C(=O)OC)n2)s1	none
Cc1cc(C)cc(NS(=O)(=O)c2ccc3[nH]c(=O)[nH]c3c2)c1	none
CCOC(=O)C(NC(C)=O)(Nc1ccccc1C)C(F)(F)F (stereo not drawn)	none
Cc1cc(C(C)(C)C)ccc1NC(=O)CSCC(=O)O	none
CC(C)(C)c1ccc(-c2nc(NC(=O)CSc3ncn[nH]3)ns2)cc1	Dicer processing 7.1
Cn1ccnc1SCC(=O)Nc1ccccc1Br	none
COc1ccc(C2C(C(=O)OC(C)C)=C(C)NC3=C2C(=O)CCC3)cc1OC (stereo not drawn)	none
COc1ccc(CCNc2ccc(C(F)(F)F)cc2N)cc1OC	none
O=[N+]([O-])c1cccnc1Sc1nnc(-c2cccc(Cl)c2)o1	none
Cc1ccc2sc(C3=NN(C)C(O)(C(F)(F)F)C3)c(C)c2c1 (stereo not drawn)	none
COc1ccc(C2CC(=O)C3=C(C2)NC(C)=C(C(=O)OC(C)C)C3c2ccc(OC)c(OC)c2)cc1 (stereo not drawn)	none
Cc1ncc(S(=O)(=O)C(C)(C)C)c(N)n1	none
Cc1cc(C)n2nc(Sc3ccc([N+](=O)[O-])cn3)nc2n1	none
COc1cc2c(C(=O)O)c(C)n(-c3ccccc3)c2cc1Br	Dicer processing 3.1
Cc1n[nH]c(C)c1Sc1n[nH]c(=O)[nH]c1=O	none
O=C1C2ON(c3ccccc3)C(c3ccco3)C2C(=O)N1c1ccccc1 (stereo not drawn)	Dicer processing 3.55
CC(=O)Nc1scc(C)c1-c1nc2ccccc2s1	none
CC(C)(C)c1ccc(OCc2nc(Nc3ccccc3Cl)cc(=O)[nH]2)cc1	none
O=C1CCCCN1c1ccc(C(F)(F)F)cc1	none
CCOC(=O)c1sc(=S)n(-c2cc(C)ccc2C)c1N	Dicer processing 5.18
CSc1sc(-c2nc(C)cs2)c(C)c1-c1ccnc(SCC(=O)Nc2ccc(Cl)cc2)n1	none
CC12N=NCC1C(=O)N(c1ccccc1F)C2=O (stereo not drawn)	none
O=S(=O)(c1ccccc1)n1ccc(-c2cnc3cc(Cl)c(Cl)cc3n2)c1	none
CC(C)N(C(=O)c1ccccc1-c1ccccc1C(=O)N(C(C)C)C(C)C)C(C)C	none
COc1ccc(C2CC(=O)C3=C(C2)Nc2ccccc2NC3c2coc3ccc(Cl)cc3c2=O)cc1 (stereo not drawn)	none
C=CCN1C(=O)C2(/C(=C(/O)c3ccccc3)C(=O)C(=O)N2CCCN(C)C)c2ccccc21 (stereo not drawn)	Dicer processing 4
Clc1ccc(OCc2nc3c4c5c(sc4ncn3n2)CCCC5)cc1	none
OCCCNNC(=S)Nc1ccc(Cl)cc1Cl	none
COc1cc(C)c(S(=O)(=O)N2CCN(Cc3ccc4c(c3)OCO4)CC2)cc1C	none
CCN(CC)C(=O)Cn1cc(C(=O)C2CC2)c2ccccc21	Dicer processing 4.08
Cc1nn(C)cc1CNC(=O)c1cnn2c1NC(c1ccc(Br)cc1)CC2C(F)(F)F (stereo not drawn)	none
CC(C)OC(=O)CSc1n[nH]c(=O)[nH]c1=O	none
O=c1oc2c(-c3ccc(Cl)cc3)cc(O)cc2s1	Dicer processing 12
COC(=O)/C=c1\sc2nc3ccccc3n2c1=O	none
Cc1cccc(C)c1OCC(O)Cn1c(C)[n+](C)c2ccccc21 (stereo not drawn)	none
Cc1c(S(=O)(=O)Nc2ccc3c(c2)OCCO3)sc2ccc(Cl)cc12	none
CC1CC(C)CN(c2ncc3c(n2)CC(c2ccc(F)cc2)CC3=O)C1 (stereo not drawn)	none
O=C(CSc1nc2ccccc2s1)Nc1ccc(Cl)cc1	none
CCS(=O)(=O)c1ccc(O)c(NC(=O)c2nccnc2C(=O)O)c1	none
O=C(c1cccs1)c1cn(CC(=O)N2CCOCC2)c2ccccc12	none
CSc1ccc(C2Nc3c(C)cccc3-c3cc(C)nn32)cc1 (stereo not drawn)	Dicer processing 3.9
CC(C)Sc1nnnn1-c1ccccc1	Dicer processing 4.91
Cc1ccc(S(=O)(=O)NCCCN(C)C)cc1	none
COc1cc(C(=O)O)cc(Br)c1OC	none
COCCCNS(=O)(=O)c1ccc(NS(=O)(=O)c2ccc(C)cc2)cc1	Dicer processing 4.7
COc1cccc(CN2CCN(Cc3c[nH]c4ccccc34)CC2)c1OC	Dicer processing 3.4
COCCCNC(=S)NNC(=O)c1ccc(C(F)(F)F)cc1	none
Cc1ccc(S(=O)(=O)N2CCn3c2nc2ccccc23)cc1	none
CC(=O)Nc1nc2c(s1)Cc1ccccc1-2	none
COc1cc(C2CC(=S)Nc3ccccc3S2)cc(OC)c1OC (stereo not drawn)	none
Cc1[nH][nH]c(=O)c1C(c1c(C)[nH][nH]c1=O)c1c[nH]c2ccccc12	none
CCOC(=O)Cc1nnc(NC(=O)Nc2ccccc2)s1	none
COCCCn1c(SCC(=O)NN)nnc1-c1ccc(C(C)(C)C)cc1	none
CCOC(=O)c1ccc2nc3c(nc2c1)C(O)=C3O	none
O=C(NCc1ccc(C(F)(F)F)cc1)c1cc2ccc3ccccc3c2s1	none
Cn1c(=O)c2c(nc(NCCO)n2CCCc2ccccc2)n(C)c1=O	none
CC(C)(ONC(=O)Nc1ccccc1Cl)C(=O)O	none
CCOC(=O)c1nc(Nc2cc(OC)ccc2OC)c2ccccc2n1	none
O=C(O)c1ccc(CN2C(=O)COc3ccccc32)cc1	none
Cn1c(=O)c2c(nc(Sc3ccccc3)n2Cc2ccc(Cl)cc2Cl)n(C)c1=O	none
Cc1cc(Sc2nc(C)cc(C)c2C#N)nc(N)n1	none
COC(=O)C(=O)/C=C(\O)c1ccc(Cl)cc1	none
COC(=O)C1=C(C)Nc2nnnn2C1c1cc(Br)ccc1OC (stereo not drawn)	none
CCCSc1sc(C(=O)OC)c(-c2ccc(Cl)cc2)c1C#N	none
CCCCCn1c(NCCO)nc2c1c(=O)[nH]c(=O)n2C	Dicer processing 3.6
O=C(c1cnn2c(C(F)F)cc(-c3ccccc3)nc12)N1CCc2ccccc2C1	none
C=C(C)Cc1c(C)[nH]n(S(=O)(=O)c2ccccc2)c1=O	none
COc1cccc(NC(=O)Nc2nnc(COc3ccc(F)cc3)s2)c1	Dicer processing 4.42
CCCc1c(C)nc(SCc2ccc(Cl)cc2)[nH]c1=O	none
COc1ccc(NC(=O)Nc2nnc(-c3ccncc3)s2)cc1	Dicer processing 4.18
COc1cccc2c1OC(c1cccc(F)c1)N1N=C(c3ccccc3O)CC21 (stereo not drawn)	Dicer processing 7
